PubChem BioAssay (NCI)
Compounds without any hit were thinned out: in the full panel of roughly 83,000, 20% have a hit.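 Single-dose data. Exposure time 48 hours. Values below 10 considered active.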 Values without a mark were called inactive. The source made the active and inactive calls.

What was measured:
Test in all cases: NCI-60 one-dose screen, 48 h (100 = growth as untreated, 0 = no growth, -100 = all killed)
Details in all cases: 10 µM unless noted
SK-MEL-2 melanoma = system: SK-MEL-2 melanoma
EKVX NSCLC = system: EKVX NSCLC
SN12C renal = system: SN12C renal
UO-31 renal = system: UO-31 renal
TK-10 renal = system: TK-10 renal
ACHN renal = system: ACHN renal
CAKI-1 renal = system: CAKI-1 renal
A498 renal = system: A498 renal
CCRF-CEM leukemia = system: CCRF-CEM leukemia
MOLT-4 leukemia = system: MOLT-4 leukemia
SR leukemia = system: SR leukemia
RPMI-8226 leukemia = system: RPMI-8226 leukemia
OVCAR-8 ovarian = system: OVCAR-8 ovarian
OVCAR-5 ovarian = system: OVCAR-5 ovarian
OVCAR-4 ovarian = system: OVCAR-4 ovarian
SK-OV-3 ovarian = system: SK-OV-3 ovarian
IGROV1 ovarian = system: IGROV1 ovarian
OVCAR-3 ovarian = system: OVCAR-3 ovarian
HS 578T breast = system: HS 578T breast
NCI/ADR-RES ovarian = system: NCI/ADR-RES ovarian

SMILES | growth (SK-MEL-2 melanoma) | growth (EKVX NSCLC) | growth (SN12C renal) | growth (UO-31 renal) | growth (TK-10 renal) | growth (ACHN renal) | growth (CAKI-1 renal) | growth (A498 renal) | growth (CCRF-CEM leukemia) | growth (MOLT-4 leukemia) | growth (SR leukemia) | growth (RPMI-8226 leukemia) | growth (OVCAR-8 ovarian) | growth (OVCAR-5 ovarian) | growth (OVCAR-4 ovarian) [%] | growth (SK-OV-3 ovarian) [%] | growth (IGROV1 ovarian) | growth (OVCAR-3 ovarian) | growth (HS 578T breast) | growth (NCI/ADR-RES ovarian)
C[C@@H](Nc1ncnc2ccc(-c3cnc(Cl)c(NS(C)(=O)=O)c3)cc12)c1ccccc1 | 53.7% | 19.8% | 30.1% | 26.9% | 3.2% (active) | 43.1% | 10.1% | -22.2% (active) | 42.6% | 20.8% | 47.6% | 23.9% | 75.9% | 38.4% | 58.3 | 55.6 | 3.14% (active) | 44.6% | 27.1% | 85%
COc1cc(OC)c(/C=C/S(=O)(=O)Cc2ccc(OC)c(NCC(=O)NO)c2)c(OC)c1 | 51.1% | 34.4% | 19.2% | 35.4% | 65% | 27.9% | 25.7% | -11.7% (active) | 14.8% | 16.5% | 12.2% | 20.2% | 8.29% (active) | 33.6% | 45.3 | 37.3 | 9.44% (active) | 2.98% (active) | 17% | 7.63% (active)
COc1ccc(N2C(=O)c3cc(Cl)ccc3NC2SCc2ccccc2)cc1 (stereo not given) | 98.9% | 91.6% | 91.5% | 63.8% | 96.2% | 101% | 81.8% | 84.7% | 92.2% | 84.5% | 103% | 107% | 94.8% | 102% | 94.7 | 101 | 99.5% | 105% | 106% | 99.1%
CN1CCN(c2ccc(/C=N/n3cnc4oc(-c5ccccc5)cc4c3=N)cc2)CC1 | 103% | 88.4% | 66% | 63.7% | 119% | 70.1% | 72.5% | 81.4% | 44.8% | 44.4% | 36.6% | 87.9% | 96.1% | 76.2% | 83.1 | 71.3 | 36.7% | 90.2% | 63.8% | 81.3%
FC(F)(F)c1cc(Nc2cccc(Oc3ccc(NC4=NCCN4)nc3)c2)ccc1Cl | 5.11% (active) | 12.6% | -24.8% (active) | 21.9% | 27.5% | 1.37% (active) | 16.2% | 37.9% | 14.6% | 9.2% (active) | -28.1% (active) | -37.6% (active) | 30.8% | 3.8% (active) | 28.2 | 71 | -1.17% (active) | -40.3% (active) | 39.7% | -10.6% (active)
CC1(C)[C@@H](O)CC[C@]2(C)[C@H]3CC[C@@H]4[C@H]5[C@H](C(=O)/C=C\c6ccncc6)CC[C@]5(O)CC[C@@]4(C)[C@]3(C)CC[C@@H]12 | 94.9% | 42.8% | 75.1% | 53.1% | 100% | 52.5% | 35.1% | 46.6% | 8.75% (active) | 27.9% | 4.32% (active) | 12.1% | 40.3% | 47.5% | 38.5 | 113 | 37.3% | 34.6% | 39.3% | 25.5%
Clc1cccc(/C=N/Nc2nc(N/N=C/c3cccc(Cl)c3Cl)nc(N3CCCCC3)n2)c1Cl | 114% | 89% | 80.7% | 93.2% | 91.2% | 83.7% | 84.1% | 92.5% | 71.3% | 84.3% | 33.4% | 93.4% | 72.9% | 94% | 71.5 | 105 | 79.6% | 8.19% (active) | 85% | 67.4%
CCn1c(SCC(=O)Nc2cccc(C(=O)/C=C/c3ccc(C)cc3)c2)nc2ccccc2c1=O | 108% | 98.8% | 88% | 58.9% | 120% | 92.2% | 80.2% | 94.2% | 67.4% | 88% | 56.4% | 7.2% (active) | 90.9% | 97.6% | 80 | 110 | 77.1% | 43.9% | 101% | 91%
CC(=O)c1ccc(Nc2nc(SCC(C)C)nc(-c3ccccc3)c2C#N)cc1 | 76.7% | 88.6% | 95.9% | 111% | 98.4% | 47.8% | 69.6% | 107% | 102% | 102% | 110% | 111% | 70% | 109% | 103 | 79.7 | 88.6% | 122% | 44.6% | 89.1%
Fc1ccc(-c2cc3nc(C(Cl)Cl)nc(-c4ccco4)n3n2)cc1 | 55.1% | -8.73% (active) | 59.1% | -14.5% (active) | -11.7% (active) | -35.3% (active) | -23.7% (active) | -38.6% (active) | 85.2% | 59.7% | 64.8% | -31.5% (active) | 10.4% | -13.7% (active) | 17.7 | 18.8 | 74.3% | -46.9% (active) | -6.45% (active) | -18.9% (active)
COc1ccc(C2CC(c3cccc(Nc4nc(Cl)nc5cc(OC)c(OC)cc45)c3)=Nc3c(N)nc(N)nc3N2)cc1 (stereo not given) | 100% | 92.1% | 81.8% | 90.7% | 117% | 100% | 94% | 94.7% | 36% | 43.6% | 3.81% (active) | 38.4% | 70.1% | 111% | 96.6 | 121 | 92.5% | 75.3% | 94.4% | 92.3%
Cc1cc2nc(C(Cl)Cl)nc(-c3cccs3)n2n1 | 97.7% | -7.94% (active) | 62.3% | 31% | 18.2% | -36.4% (active) | -30.9% (active) | -40.7% (active) | 59.8% | 21.3% | 48.3% | -23.4% (active) | 35% | 3.63% (active) | 14.9 | 14.7 | 43.2% | -30.9% (active) | 3.9% (active) | 13.7%
CCCCNNC(=O)c1ccc(-c2cccc(F)c2F)cc1 | 26.8% | 45.3% | 56.3% | 3.46% (active) | 13.3% | 22.4% | 30.9% | -6.27% (active) | 27.4% | 27.7% | 25.2% | 5.02% (active) | 20.8% | 24.9% | 41.5 | 47.2 | 31.3% | 44.6% | 41.2% | 13.4%
NC(N)=Nc1ccc(Oc2ccc(Nc3ccc(Cl)c(C(F)(F)F)c3)cc2)cc1 | 91.6% | 52.4% | 31.7% | 69.8% | 95.6% | 73.4% | 69.4% | 68.3% | 20.3% | 18.5% | -4.22% (active) | 41.9% | 55.1% | 66.2% | 52.3 | 89.4 | -7.75% (active) | -21.8% (active) | 56.1% | 91.9%
O=S(=O)(NCCNc1nccc(-n2cnc3ccccc32)n1)c1ccc(C(F)(F)F)cc1 | 67.8% | 34.7% | 72.5% | 39.9% | 63.4% | 60.8% | 43.1% | 56.6% | 57.6% | 45.2% | 35.5% | 44.9% | 63.5% | 86.2% | 28.4 | 62.2 | 66.4% | 72.9% | 42.9% | 55.9%
